Laboratory results reported in PubChem BioAssay AID2289 (National Center for Advancing Translational Sciences (NCATS), 2010).
Screen size: about 340,000 compounds; about 3,300 (0.97%) were called active. Another 9% or so got no clear call; they are omitted. Calls come from the whole dose curve; as a rule, active = well fitted inhibition curve with a large enough effect; inconclusive = small, poorly fitted or top-dose-only effect, or effect the other way; inactive = flat fitted curve, though single readings scatter. The list shows a part of the results.

Experiment: qHTS Assay for Modulators of miRNAs and/or Inhibitors of miR-21; note: nearly all actives have a fitted effect of over 55% in size
Settings: HeLa miR-21-FLuc reporter, luciferase luminescence, 48 h; actives lower the signal
Method in brief: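 Luminescence from a firefly luciferase reporter carrying a miR-21 binding site downstream, stably expressed under a CMV promoter in HeLa cells that make miR-21 endogenously, reports miRNA modulation after 48 h compound exposure up to approximately 40uM final.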
Potency is the fitted concentration of half-maximal effect.

Potency, active:
Cc1ccc(Nc2nc(/N=C/N(C)C)n[nH]2)cc1C 7.36 µM
Cc1ccc(Nc2nc(/N=C/NO)n[nH]2)cc1C 1.85 µM
COCn1c(-c2ccc(OC)cc2)nc2ccccc21 3.69 µM
COCn1c(COc2ccc3ccccc3c2)nc2ccccc21 2.07 µM
C=CCn1c(-c2ccc(N)cc2)nc2ccccc21 4.65 µM
O=C(c1cc(-c2ccccc2O)on1)N1CCCCC1 0.826 µM
O=C(c1cc(-c2ccccc2O)on1)N1CCCCCC1 2.07 µM
O=C(c1cc(-c2ccccc2O)on1)N1CCOCC1 13.1 µM
Cc1ccc2c(c1)NC(=O)CC(c1ccccc1)=N2 13.1 µM
CSc1ccc(/C=C/C(=O)c2c(O)cc(C)oc2=O)cc1 13.1 µM
Cc1ccc(NC(=O)CCCNC(=O)c2ccc(Cl)cc2)c(O)c1 16.5 µM
[O-]/[N+](=C\C=C\c1ccccc1)c1ccccc1 1.85 µM
CC(=O)Nc1ccc(C(=O)/C=C/c2ccc[nH]2)cc1 13.1 µM
COc1ccc(N2Cc3ccc(OC)c(OC)c3C2=O)cc1 2.07 µM
Cc1ccc(OCC(=O)Nc2ccccc2F)cc1C 4.14 µM
Cc1cccc(OCC(=O)Nc2ccccc2F)c1 6.56 µM
Cc1ccc(NC(=O)CSc2nnc(-c3cccs3)o2)cc1S(=O)(=O)N(C)C 8.26 µM
Cc1nc(NC(=O)CSc2nnc(-c3ccc4c(c3)OCO4)o2)c(Cl)cc1Cl 16.5 µM
O=C(CSCc1ccccc1Cl)Nc1ccc2c(c1)OCCO2 2.07 µM
O=C(CSc1nnc(-c2ccccc2Cl)o1)Nc1ccc2c(c1)OCCO2 6.56 µM
Cc1ccc(/C=C/C(=O)NCc2cccs2)c(C)c1 5.85 µM
COc1ccc(N(/N=C2\Sc3ccccc3C2=O)C(C)=O)cc1 0.261 µM
O=C(COC(=O)c1ccc[nH]c1=O)NCCc1ccc(Cl)cc1Cl 1.65 µM
COc1ccc(/C=C/c2nc(-c3ccccc3O)n[nH]2)cc1OC 4.65 µM
COc1ccc(/C=C/c2nc(-c3ccccc3O)n[nH]2)cc1 2.33 µM
CCc1nc2ccc(C(=O)NCCc3ccco3)cc2nc1CC 14.7 µM
COc1cc(C(F)(F)F)ccc1C(=O)NCCc1ccco1 7.36 µM
O=C(CCSc1ccccc1)N1CCN(c2ccccc2)CC1 6.56 µM
CC1CCN(C(=O)CSCc2ccc(Cl)cc2)CC1 11.7 µM
O=C(CCSc1ccccc1)N1CCN(c2ccccc2F)CC1 7.36 µM
O=C(CSCc1ccccc1)N1CCN(c2ccccc2)CC1 6.56 µM
